Measurements taken from the supplement of paper PMC12632987.
Over roughly 2,300 sequences, “median log2 fold change of GCK-ALFA target abundance (FLAG IP / Myc IP barcode read proportion)” has its median near 0.095; the lowest 2% begin near -0.47. The entries come from a sample that favours the lowest values as a whole.

B1: LC3A_23_598 (protein)
chain: MYKVELIVSLIGEEEEIKKKAEKLKKEIEKILEKYKDKIISYKINVSFEKLEDGKTYLEIEVEIIIEDDEEVAEEIAEELTDAADKILPDGVISVEVEKL
B2: LC3A_141_368 (protein)
chain: TTLTITTDIGRASLDEIVAKMDELEEAALAAHRELGGGRVRVTVTITVKNLKTGETTTITEEFEADEEELELIMEGVLIEVASYALTEDAEVTVTVTLEG
B3: LC3A_3_1723 (protein)
chain: MEKIKAEALAVLKAQGASPETIKAAEELLKALEEKGFLEAAKTLLEELKKLKGVSSEDLLAALKDLLYKVTNEDLSEEEVIEEIKREFSVLKSAKEIEEL
B4: LC3A_141_386 (protein)
chain: MKKEFEFTATEEEAQEVFDFFDEVEKELLEMIEESGGKPVKVKVTIKATNDETGEVVEKEEEFTVTKENVSEVMEGLAIEVLSLLDKVKGTVEVKIEAEV
B5: LC3A_28_1018 (protein)
chain: SELEEQIEEIEKEVEEAIEKGEDVVVTLEIKGSMSEEEVREAMERVKEIVLEGAEKGKVDLVIDVDKDVSQEKLDIVLEAADEIEEKAPNVNVIIALEER
B6: LC3A_147_510 (protein)
chain: YLVEIDVDLLVKNAVEEVKKRFKEIVEKLKKKGYKVELEIKEEKIDENTYYVEVTIKIYAETKEEAEKAANETLSLLDEMLEELKDEILGSLISVDIEET
B7: LC3A_59_2020 (protein)
chain: SEEIEEYREKMRANIDDIDAFTATVREALEKFKDDPEKVKEILKAAMDVVVEELGADKEEAEKVLEEMLKILEEEKDKEKAIEKIVDLIRDLLLLTPIEE
B8: LC3A_free_8_2464 (protein)
chain: ASQKLVDTIVAKLDELEKALVKKAKEEGKSRLDILELELEVGSAIAELISNVDASPEEILKTLKEDLKDIIKVAKEIGEEVAKLAKEKSKEILAEAEALI
B9: LC3A_17_552 (protein)
chain: REELRERLRRLLEELRALVERLEPYDPEAARRLRERLERAEELLEAGRLREAAETLAEAAREAARRAEELEPKYGNEMSVLAMEFNGLELEAIGLLLELD
B10: LC3A_132_298 (protein)
chain: DEEKAKEILEKVKEKVEEAKENIDNEEKVEELLEEIEELIKEAEEKLSPELLAKVMEEVAELLDELSQKFLEAGKEHLAMLADGLAIEAESLALRAEKEI
B11: LC3A_3_1773 (protein)
chain: MEELLARFEEKLRAAGFSEEVIKEALAAIKTFLEKGREEVAETFLELMLEAKDLSEEKLLVMARMAKELAEESKVSEEELIKELKRLFESIAGIEELDEE
B12: LC3A_3_1887 (protein)
chain: MDEKIEETLKRLKEAGASEETLEAFKRVVEKLKARGWDEALNTLIEKVDELLDAPDEVRLAFLQDVLALLDTPGVSEEELIAGINELATLAKNEAEIIEL
B13: LC3A_28_691 (protein)
chain: SAIDETIARIRAQAEAALAAGEEALLEVTVPATATQEDIDRLIATIREAVERLAGVGKVYIVVDVESGVAQENITRLADALDELEAEYPNVTVVIALDED
B14: LC3A_28_654 (protein)
chain: EEVEKELKEALKEAEEAKKKKEPAVITIKVSGKVNEEELKKILETLEKIAELLKDIKGSAIIIDLDKDVKEEFKNKLIDKAEELEKKYPNVTVIIALEER
B15: LC3A_3_1762 (protein)
chain: MEAFIEAAAKELKEAGASEELIEKASRALRLLLERGLEETAKEFVKVLLELLKKSEELALDLAEDVLTLLETSTLSPEELAKAVRSEMNAALSEAEIEEL
B16: LC3A_28_950 (protein)
chain: MSIEENIEKALKEAKEAKEKNEPVVITLVLEDDPSEEAVEALIEAMEEIAELLKDIKGTTIIVDVSSKVKQEHIDAIADKGEEIEKKYPNINVIIALDED
B17: LC3A_102_127 (protein)
chain: EVEKLKKELLEKVKKEVEKLLEKDKSLSEEEKKKILELAEKLAEAKLENAEIEIQHGFVDIYLEDKAIELQEELEKIDKELAKKINEIIEKGVEEFRKKL
B18: LC3A_free_46_2348 (protein)
chain: YKAEILIDLLAKDKETLEKAVKEIVEEAKKIAEKYNLELEIKVKIEKLEDGSYYAEIEITLKGETEEDLQKAVNELINKIEEIAKKYGVAAIISYEIIKE
B19: LC3A_28_708 (protein)
chain: NPLEESIKKALEEAKAAAKAGESTVITIKVPGSATEEDIEKLIKALEEIAEITKDLPSTSIIIDVDGGVKQEHIDKIADAAEEIEKKYPNVTVIIALDET

Target: MAP1LC3A, Q9H492
Experiment: median log2 fold change of GCK-ALFA target abundance (FLAG IP / Myc IP barcode read proportion) (log2 ratio); each designed protein is fused to an ALFA-tag nanobody in HEK293 cells to bring the named protein to FLAG-tagged glucokinase (GCK); Myc marks an untargeted standard; higher = target protein stabilised (more abundant)
Details: target protein: 3xFLAG-MCP-GCK-ALFA reporter; HEK293 landing pad (RPLP)
Procedure, shortened: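 The readout is target abundance, the per-binder median log2 ratio of FLAG to Myc barcode read proportions. It came from HEK293 landing-pad cells carrying a recombined ALFA-nanobody-fused binder library, induced with 2 μg mL^−1 doxycycline and transfected with a plasmid for a FLAG-tagged target and a Myc-tagged standard. After 48 h, lysates were immunoprecipitated with anti-FLAG and anti-Myc, and circular RNA barcodes were reverse transcribed, amplified and sequenced. Each barcode needed a proportion of at least 10^−7 in both replicates and each binder at least 3 barcodes per replicate, a pseudocount of 10^−6 was added, and the replicates were pooled.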

Going from B1 to B2, the “median log2 fold change” value falls from -0.0746 to -0.781.

B3 and B4 are within 0.2 log units of each other in “median log2 fold change” value: 0.206 for the first, 0.221 for the second.

B5 and B6 are within 0.2 log units of each other in “median log2 fold change” value: -0.171 for the first, -0.119 for the second.

Compared with B7, B8 is higher in “median log2 fold change” value: -0.571 for the first, -0.304 for the second.

Compared with B9, B10 is lower in “median log2 fold change” value: 0.248 for the first, -0.0134 for the second.

B11 and B12 are within 0.2 log units of each other in “median log2 fold change” value: 0.23 for the first, 0.21 for the second.

First: B13
Second: B14
The “median log2 fold change” value of the first is lower: -0.0472 for the first, 0.153 for the second.

B15 and B16 are within 0.2 log units of each other in “median log2 fold change” value: 0.226 for the first, 0.204 for the second.

First: B17
Second: B18
The “median log2 fold change” value of the first is lower: -0.519 for the first, -0.204 for the second.

In the case of B19, the “median log2 fold change” value is reported as 0.0817.
